Experimental data from PubChem BioAssay (EPA / NIEHS).
Inconclusive results are not listed. Active and inactive are the calls of the source. Rule for the calls: active = hit-call score of the fitted dose curve at least 0.9, where 1 is the maximum; inconclusive = response in the unintended direction; inactive = score below 0.9.

Experiment: Tanguay_ZF_120hpf_SNOU_legacy: (Legacy) Oregon State University Tanguay Lab 120 Hour Post-fertilization zebrafish Assay for Snout Malformation (AID 2283637)
Method: Tanguay_ZF_120hpf_legacy is a whole embryo, multiplexed endpoint assay using zebrafish larvae exposed for 120 hours post fertilization on a 96-well plate.Tanguay_ZF_120hpf_SNOU_legacy is one of one assay component(s) measured or calculated from the Tanguay_ZF_120hpf_legacy assay. It is designed to make measurements of zebrafish development as detected with brightfield microscopy of developing zebrafish embryos.Data from the assay component Tanguay_ZF_120hpf_SNOU_legacy was analyzed into 1 assay endpoints. This assay endpoint, Tanguay_ZF_120hpf_SNOU_legacy, was analyzed in the positive analysis fitting direction relative to DMSO as the negative control and baseline of activity. Using a type of morphology reporter, gain-of-signal activity can be used to understand changes in developmentals as they relate to the whole embryo. To generalize the intended target to other relatable targets, this assay endpoint is annotated to the zebrafish development intended target family, where the subfamily is embryonic snout morphogenesis.
Zebrafish husbandry: Tropical 5D wild-type adult zebrafish were housed in at an approximate density of 1000 per 100 gallon tank at the Sinnhuber Aquatic Research Laboratory, Oregon State University, Corvallis, OR. Each tank was kept at standard laboratory conditions of 28C on a 14-h light/10-h dark photoperiod in fish water consisting of reverse osmosis water supplemented with a commercially available salt (Instant Ocean). Spawning funnels were placed into the tanks the night prior, and embryos were collected and staged. To increase bioavailability, the chorion was enzymatically removed using pronase (63.6mg/ml, >/= 3.5U/mg, Sigma-Aldrich: P5147) at 4 hours post fertilization (hpf) using a custom automated dechorionator.Chemical exposures: Six hpf dechorionated embryos were placed 1 embryo per well in a 96-well plate prefilled with 90 ul of EM using automated embryo placement systems (AEPS). Ten microliters of each row of dilution plate 2 was added to 2 exposure plates. The final DMSO concentration used was 0.64% (vol/vol). Thirty-two embryos were also exposed to 5uM trimethyltin chloride (positive control). Plates were sealed to prevent evaporation and foil covered to reduce light exposure and kept in a 28C incubator. Embryos were statically exposed until 120 hpf. At 24 hpf, embryos were assessed for photomotor response using a custom photomotor response analysis tool (PRAT) and for developmental toxicity endpoints (MO24: mortality at 24 hpf, DP: developmental progression, SM: spontaneous movement, and NC: notochord distortion). At 120 hpf, locomotor activity was measured using Viewpoint Zebralab and assessed for 18 endpoints. Zebrafish acquisition and analysis program (ZAAP), a custom program designed to inventory, acquire, and manage zebrafish data, was used to collect developmental endpoints as either present or absent (i.e., binary responses were recorded). If mortality occurred for an embryo (at either 24 or 120 hpf), the non-mortality endpoints were not measured.

| Structure (SMILES) | outcome | AC50 |
| --- | --- | --- |
| COc1ccc(C(c2ccc(OC)cc2)C(Cl)(Cl)Cl)cc1 | inactive |  |
| CC1=C(C(=O)Nc2ccccc2)SCCO1 | inactive |  |
| CS/C(C)=N/OC(=O)N(C)SN(C)C(=O)O/N=C(\C)SC | inactive |  |
| CCc1nn(C)c(C(=O)NCc2ccc(C(C)(C)C)cc2)c1Cl |  | 6.18 µM (active) |
| CCCCC(CC)COC(=O)c1ccccc1C(=O)OCC(CC)CCCC (stereo not given) | inactive |  |
| COC(=O)N(OC)c1ccccc1COc1ccn(-c2ccc(Cl)cc2)n1 | inactive |  |
| COc1cnc(OC)n2nc(NS(=O)(=O)c3c(OCC(F)F)cccc3C(F)(F)F)nc12 | inactive |  |
| CCCCNC(=O)OCC#CI | inactive |  |
| CNC(=S)S | inactive |  |
| CCOP(=S)(OCC)SCn1c(=O)oc2cc(Cl)ccc21 | inactive |  |
| CNC(=O)ON=CC(C)(C)SC | inactive |  |
| Cc1cc(Cl)ccc1OCC(=O)O | inactive |  |
| CCCC1COC(Cn2cncn2)(c2ccc(Cl)cc2Cl)O1 (stereo not given) |  | 25.2 µM (active) |
| O=C(O)COc1nc(Cl)c(Cl)cc1Cl | inactive |  |
| C=CC1(C)OC(=O)N(c2cc(Cl)cc(Cl)c2)C1=O (stereo not given) | inactive |  |
| CCCCNC(=O)n1c(NC(=O)OC)nc2ccccc21 |  | 56.7 µM (active) |
| COc1nc(NC(C)C)nc(NC(C)C)n1 | inactive |  |
| Oc1ccccc1-c1ccccc1 | inactive |  |
| O=C(O)c1nc(Cl)ccc1Cl | inactive |  |
| CCOc1cc(Oc2ccc(C(F)(F)F)cc2Cl)ccc1[N+](=O)[O-] | inactive |  |

| Structure (SMILES) | outcome | AC50 |
| --- | --- | --- |
| CON(C)C(=O)Nc1ccc(Cl)c(Cl)c1 | inactive |  |
| OC(c1ccc(Cl)cc1)(c1cncnc1)c1ccccc1Cl (stereo not given) | inactive |  |
| COC(=O)C(C)Oc1ccc(Oc2ccc(Cl)cc2Cl)cc1 (stereo not given) | inactive |  |
| COP(N)(=O)SC (stereo not given) | inactive |  |
| COC(=O)c1ccccc1C(=O)OC | inactive |  |
| CCNc1nc(Cl)nc(NC(C)C)n1 | inactive |  |
| CN(C)C(=S)SSC(=S)N(C)C | inactive |  |
| Fc1ccc(Oc2ccnc3cc(Cl)cc(Cl)c23)cc1 | inactive |  |
| N#Cc1nn(-c2c(Cl)cc(C(F)(F)F)cc2Cl)c(N)c1S(=O)C(F)(F)F (stereo not given) | inactive |  |
| Cc1c(F)c(F)c(COC(=O)C2C(/C=C(\Cl)C(F)(F)F)C2(C)C)c(F)c1F (stereo not given) |  | 4.35 µM (active) |
| N#Cc1cc(Br)c(O)c(Br)c1 | inactive |  |
| CC(C)Oc1cc(-n2nc(C(C)(C)C)oc2=O)c(Cl)cc1Cl | inactive |  |
| Cc1ccc(-c2c(Cl)nc(C#N)n2S(=O)(=O)N(C)C)cc1 | inactive |  |
| CCNc1nc(Cl)nc(NCC)n1 | inactive |  |
| CO/C=C(/C(=O)OC)c1ccccc1Oc1cc(Oc2ccccc2C#N)ncn1 | inactive |  |
| CCCCOC(=O)c1ccccc1C(=O)OCCCC | inactive |  |
| CCOC(=O)CC(SP(=S)(OC)OC)C(=O)OCC (stereo not given) |  | 38.1 µM (active) |
| CCCN(CCC)c1c([N+](=O)[O-])cc(S(N)(=O)=O)cc1[N+](=O)[O-] | inactive |  |
| CC(C)C1(C)N=C(c2nc3ccccc3cc2C(=O)O)NC1=O (stereo not given) | inactive |  |
| C=CCC1=C(C)C(OC(=O)C2C(C=C(C)C)C2(C)C)CC1=O (stereo not given) | inactive |  |
